In all, about 2,100 compounds went through this assay and about 770 (37%) were called active. Some of the results follow. Unmarked numbers belong to inactive results.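 How the source made its calls: active means by-eye trace score of 1 for enhancers or -1 for inhibitors, so actives lie on both sides (some results past the limit were not filed as active); inactive means score 0, or 3 fluorescent, or 4 baseline rise.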

In this assay the target is G protein-activated inward rectifier potassium channel 2 (Homo sapiens) + G protein-activated inward rectifier potassium channel 1 (Homo sapiens) (UniProt P48051+P48549). The assay can be described thus: GIRK1/2 thallium flux modulators, retest, confirmation, cell-based, HEK293 rmGlu8/hGIRK1/2, FluoZin-2 (AID 623911). The following applies: HEK293 rmGlu8/hGIRK1/2, thallium flux FluoZin-2; actives lie on both sides; glutamate co-added at its EC20 level.
Chain of G protein-activated inward rectifier potassium channel 2 (Homo sapiens) + G protein-activated inward rectifier potassium channel 1 (Homo sapiens) (P48051 whole entry, looked up): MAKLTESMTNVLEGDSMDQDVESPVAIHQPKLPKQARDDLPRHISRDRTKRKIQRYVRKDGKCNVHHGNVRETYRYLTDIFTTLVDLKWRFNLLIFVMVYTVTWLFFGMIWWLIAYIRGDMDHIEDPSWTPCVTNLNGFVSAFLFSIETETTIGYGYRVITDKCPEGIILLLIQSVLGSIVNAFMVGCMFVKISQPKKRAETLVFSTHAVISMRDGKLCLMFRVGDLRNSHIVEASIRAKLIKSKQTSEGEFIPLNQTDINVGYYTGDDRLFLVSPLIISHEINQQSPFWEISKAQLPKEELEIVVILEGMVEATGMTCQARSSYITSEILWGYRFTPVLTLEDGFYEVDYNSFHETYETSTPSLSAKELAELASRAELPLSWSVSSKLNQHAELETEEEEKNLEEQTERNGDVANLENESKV
Chain of G protein-activated inward rectifier potassium channel 2 (Homo sapiens) + G protein-activated inward rectifier potassium channel 1 (Homo sapiens) (P48549 whole entry, looked up): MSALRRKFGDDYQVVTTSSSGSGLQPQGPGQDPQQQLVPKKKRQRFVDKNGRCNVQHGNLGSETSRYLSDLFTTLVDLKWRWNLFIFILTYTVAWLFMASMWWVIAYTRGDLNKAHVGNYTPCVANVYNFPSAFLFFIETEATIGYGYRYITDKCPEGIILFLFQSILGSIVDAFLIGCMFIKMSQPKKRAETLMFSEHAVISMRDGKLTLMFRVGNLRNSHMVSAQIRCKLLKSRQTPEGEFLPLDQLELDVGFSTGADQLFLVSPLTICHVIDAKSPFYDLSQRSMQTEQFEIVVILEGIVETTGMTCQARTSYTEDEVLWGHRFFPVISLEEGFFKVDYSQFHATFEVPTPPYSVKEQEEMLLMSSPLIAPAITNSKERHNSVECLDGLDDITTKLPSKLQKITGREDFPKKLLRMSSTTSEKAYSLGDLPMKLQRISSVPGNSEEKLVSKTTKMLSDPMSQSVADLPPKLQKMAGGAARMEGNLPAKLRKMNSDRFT
In the case of `COC(=O)c1cc(=O)n(CCc2ccc(OC)cc2)c(=Nc2ccc(F)c(Cl)c2)s1`, the manual score is 0. On to `CCOc1ccc(NC(=O)Nc2cc(C)ccc2OC)cc1`, for which the manual score was 1 (active). Consider `O=C(N/N=C/c1c(Cl)cccc1Cl)c1cccc(F)c1`, for which the manual score was 0. For `CC(C)CN1C(=O)/C(=C/c2cccs2)NC1=S`, the manual score was 1 (active).

For `O=C(/C=C/c1ccc(Cl)cc1)NC(=S)NN1CCCCC1c1cccnc1` (stereo not given), the manual score was 0. Consider `O=c1c2ccccc2nc(SCc2cn3ccsc3n2)n1-c1ccc(F)cc1`, for which the manual score is 0. For the molecule `Cc1nc2c(-c3ccccc3)c(C)[nH]n2c(=O)c1Cl`, the manual score is 0. The same measure for `COCCN=c1scc(-c2cccs2)n1/N=C/c1ccc(O)c(O)c1O`: 0; for `CCOC(=O)Cc1csc(NC(=S)NC(=O)C(C)(C)C)n1`: 1 (active); for `COC(=O)C(CC(C)C)NC(=O)c1ccc([N+](=O)[O-])c(C)c1` (stereo not given): 0. As for `CCN(CC)CCN1C(=O)c2oc3ccccc3c(=O)c2C1c1ccc(C)cc1` (stereo not given), the manual score is 0. For `O=C(c1cc(-c2ccccc2)on1)N1CCCC1` the value was 0; for `S=c1[nH]nc(-c2ccco2)n1/N=C/c1ccc(Br)s1`, 0; for `C=CCn1c(=S)[nH]c2ccccc2c1=O`, 1 (active). `O=C(NC(=S)Nc1ccccc1N1CCCC1)c1ccc([N+](=O)[O-])cc1`: the manual score was 1 (active). In the case of `O=C(CN1C(=O)c2cccc3cccc(c23)C1=O)N1CCN(c2ccccn2)CC1`, the manual score was 3. On to `CCOc1cc(C2NN=C(c3ccc(C)cc3)S2)ccc1O` (stereo not given), for which the manual score is 0.5. Consider `CCOc1cc(/C=N/NC(=O)CNc2cccc(C)c2)ccc1OC(=O)c1ccccc1`, for which the manual score is 0. Regarding `C/C(=N\NC(=S)Nc1ccc(F)cc1)c1ccc2c(c1)OCCO2`, the manual score was 1 (active). For the molecule `CN(C)S(=O)(=O)c1cc(NC(=O)COC(=O)c2ccc3c(c2)OCO3)ccc1Cl`, the manual score was 0.5. In the case of `O=C(Nc1ccc(SC(F)F)cc1)C12CCC(CC1)C2`, the manual score is 1 (active).

As for `CCNC(=S)N/N=C1\CCCCc2ccccc21`, the manual score was 4. For `Cc1ccc(C(=O)NNc2nc3ccccc3nc2C(F)(F)F)cc1` the value was 1 (active); for `O=C(NCCN1CCN(C(=O)Nc2ccccc2)CC1)Nc1ccccc1`, 0; for `Cc1cc(C)c2nc(NC(=O)c3cc(C)on3)sc2c1`, 1 (active).

As for `Clc1ccc(Cl)c(OCc2cc(-c3ccccc3Cl)on2)c1`, the manual score was 0. The same measure for `Cc1ccc(C(=O)NC(=S)Nc2ccccc2C(F)(F)F)cc1`: 1 (active); for `CCCN(CCC)C(=S)NC(=O)c1ccc(Cl)cc1Cl`: 1 (active). Turning to `C/C(CC(=O)NC(C)C)=N\NC(=O)COc1cc(C)c(Br)cc1Br`, the manual score was 1 (active). The same measure for `O=c1c2ccccc2nc(-c2ccccc2)n1/N=C/c1ccc([N+](=O)[O-])cc1`: 0.

(Values after PubChem BioAssay AID623911 (Vanderbilt High Throughput Screening Facility, 2012).)
